40 compounds from PubChem BioAssay (NCATS) can be followed below.

Results filed as inconclusive are left out. A call without a number means that no potency is given here. Values without a mark were called inactive. Activity calls are given as the source filed them. Calls come from the whole dose curve; as a rule, active = well fitted inhibition curve with a large enough effect; inconclusive = small, poorly fitted or top-dose-only effect; inactive = flat fitted curve, though single readings scatter. Square brackets hold non-standard residues; d marks the D form. Peptide text beside a SMILES is read from it. Hyp = O=C(O)[CH]1C[CH](O)CN1; Phe(ol) = N[CH](CO)Cc1ccccc1; Iva = CC[C](C)(N)C(=O)O; Aib = CC(C)(N)C(=O)O

The test addresses Aldehyde dehydrogenase, mitochondrial (Homo sapiens) (UniProt P05091). Kind of test: qHTS for Inhibitors of the Aldehyde Dehydrogenase Family (ALDH2) Primary screen (AID 2061308). Note: nearly all actives have a fitted effect of over 55% in size. The note with it: ALDH2 enzyme inhibition qHTS, 1536-well; series mostly up to 56 µM.
As for `O=C(O)c1cc(O[C@@H]2O[C@H](CO)[C@@H](O)[C@H](O)[C@H]2O)ccc1O`, the Potency result was “inactive”.

Turning to `CC(C)(C)c1ccc(C(=O)Nc2cc(Cl)c(Br)cc2C(=O)O)cc1`, the Potency entry was “inactive”.

As to `O=C(Nc1nc2cc(C(F)(F)F)cc(NC3CC3)n2n1)c1cccnc1`, the Potency result was “inactive”.

For the compound `COc1cc(COC2OC(CO)C(O)C(O)C2O)cc(OC)c1O` (stereo not given), the Potency entry is “inactive”.

For `CC(=O)NCCCCn1c2c(c3ccccc31)C(=O)NCC2`, the Potency result is “inactive”.

As for `CCC1C(=O)OC23C=C[C@@H]4C(C(=O)O)=CO[C@H](O[C@@H]12)[C@@H]43` (stereo not given in full), the Potency entry is “inactive”.

As to `COc1cc(O)cc(C)c1C(=O)O[C@H]1[C@@H](O)[C@@H](n2ccc(=O)[nH]c2=O)O[C@@H]1CO`, the Potency result was “inactive”.

In the case of `OC(CN1CCN(c2cccc(Cl)c2)CC1)C(c1ccccc1)c1ccccc1` (stereo not given), the Potency entry was “inactive”.

Consider `COc1cccc(CN(C(=O)CC(C)(C)C)[C@H]2C[C@H](C(=O)N3CCNCC3)N(Cc3ccc4c(c3)OCO4)C2)c1`, for which the Potency entry is “inactive”.

Take `OCC(CO[C@@H]1O[C@H](CO)[C@@H](O)[C@H](O)[C@H]1O)c1ccc2c(c1)OCO2` (stereo not given in full): the Potency result is “inactive”.

Regarding `CC/C=C\C[C@H]1C(=O)C=C[C@@H]1CCCCCCCC(=O)O`, the Potency result was “inactive”.

With `O=C(O[C@H]1[C@@H]2C=CO[C@@H](O[C@@H]3O[C@H](CO)[C@@H](O)[C@H](O)[C@H]3O)[C@@H]2[C@@]2(CO)O[C@@H]12)c1ccc(O)cc1`, the Potency entry was “inactive”.

`C[C@@H]1O[C@@H](O[C@H]2[C@H](O)[C@@H](O)[C@H](O[C@H]3[C@H](O[C@H]4CC[C@@]5(C)C(=CC[C@@H]6C5CC[C@]5(C)[C@@H]7[C@H](C[C@@H]65)O[C@]5(CC[C@@](C)(CO[C@@H]6O[C@H](CO)[C@@H](O)[C@H](O)[C@H]6O)O5)[C@H]7C)C4)O[C@H](CO)[C@@H](O)[C@@H]3O)O[C@@H]2CO)[C@H](O)[C@H](O)[C@H]1O` (stereo not given in full): the Potency entry is “inactive”.

For the compound `Cc1ccc(F)cc1S(=O)(=O)N[C@@H]1CCN(Cc2ccc(OC(C)C)cc2)C1`, the Potency entry is “inactive”.

Turning to `C[C@@H]1O[C@@H](O[C@H]2CC[C@@]3(C)C(CC[C@]4(C)C3CC=C3[C@@H]5CC(C)(C)CC[C@]5(C(=O)O[C@@H]5O[C@H](CO)[C@@H](O)[C@H](O)[C@H]5O)CC[C@]34C)[C@]2(C)CO)[C@H](O)[C@H](O[C@@H]2O[C@H](CO)[C@@H](O)[C@H](O)[C@H]2O)[C@H]1O` (stereo not given in full), the Potency result was “inactive”.

For the compound `CC(C)=C1C[C@@]2(C)C(=CC1=O)CC[C@@H](O)[C@@H]2C`, the Potency entry was “inactive”.

On to `CCC(C)(NC(=O)C(CCC(N)=O)NC(=O)C1CC(O)CN1C(=O)C(C)(C)NC(=O)C(C)(C)NC(=O)C(CC(C)C)NC(=O)CNC(=O)C(NC(=O)C(C)(C)NC(=O)C(C)(C)NC(=O)C(C)(C)NC(=O)C(Cc1ccccc1)NC(C)=O)C(C)C)C(=O)N1CC(O)CC1C(=O)NC(C)(C)C(=O)NC(CO)Cc1ccccc1` (stereo not given) (Ac-F[Aib][Aib][Aib]VGL[Aib][Aib][Hyp]Q[Iva][Hyp][Aib][Phe(ol)]; configuration not given here), for which the activity change, negative = inhibition was -9.83% [at 11.2 µM].

For `C/C=C/C=C/C=C/C(=O)O[C@@H]1C=C(CO)C(O)(C(=O)OC)[C@@]2(C)CCCC(C)(C)C12` (stereo not given in full), the Potency entry was “inactive”.

`Fc1ccccc1CNCc1ccc(-c2ccnc3[nH]ccc23)cc1`: the Potency entry was “inactive”.

In the case of `CC1CC[C@]2(C(=O)O)CC[C@]3(C(=O)O)C(=CCC4[C@@]5(C)CC[C@H](OC6OC(C)C(O)C(OC7OC(CO)C(O)C(O)C7O)C6O)C(C)(C)C5CC[C@]43C)C2C1C` (stereo not given in full), the Potency result was “inactive”.

For `CC(C)(O)/C=C/CC(C)(O)C1C(O)CC2(C)C3CCC4C(C)(C)C(=O)CCC4(C)C3CCC12C` (stereo not given), the Potency result is “inactive”.

As for `C[C@@H]1CCC2C(C)(C)[C@H](O)CC[C@]2(C)[C@@]12Cc1c(O)cc3c(c1O2)CN(CCO)C3=O` (stereo not given in full), the Potency entry was “inactive”.

Regarding `CC[C@@H](C)[C@@H]1OC2(C=C[C@H]1C)C[C@@H]1C[C@H](C/C=C(\C)[C@H](O[C@H]3C[C@H](OC)[C@H](O[C@H]4C[C@H](OC)[C@H](NC(C)=O)[C@H](C)O4)[C@H](C)O3)[C@H](C)/C=C/C=C3\CO[C@H]4[C@H](O)C(C)=C[C@@H](C(=O)O1)[C@@]34O)O2` (stereo not given in full), the Potency result is “inactive”.

Regarding `C[C@H](C(=O)NC1CCCC1)N(C(=O)Cn1nnc(-c2ccc3c(c2)OCO3)n1)C1CCCCC1`, the Potency result was “inactive”.

As for `C=CCc1ccc(O[C@@H]2O[C@H](CO[C@@H]3O[C@@H](C)[C@H](O)[C@@H](O)[C@H]3O)[C@@H](O)[C@H](O)[C@H]2O)cc1`, the Potency entry was “inactive”.

Consider `CC1(C(=O)O)CCCC2(C)C3=CCC4CC3(CCC12)CC4CO` (stereo not given), for which the Potency result was “inactive”.

On to `CNC12CC3C[C@@](C)(C1)C[C@](C)(C3)C2`, for which the Potency entry was “inactive”.

`O=C(NCC(O)CO)c1ccncc1Nc1ccc(I)cc1F` (stereo not given): the Potency result was “inactive”.

As for `C[C@@H]1O[C@@H](O[C@@H]2[C@@H](O)[C@H](O[C@@H]3[C@@H](O)[C@@H](O)[C@H](O[C@H]4[C@H](OC(=O)[C@]56CCC(C)(C)C[C@H]5C5=CCC7[C@@]8(C)C[C@H](O)[C@H](O[C@@H]9O[C@H](C(=O)O)[C@@H](O)[C@H](O)[C@H]9O)[C@@](C)(CO)C8[C@H](O)C[C@@]7(C)[C@]5(C)CC6)OC[C@H](O)[C@@H]4O)O[C@H]3C)OC[C@H]2O)[C@H](O)[C@H](O)[C@H]1O` (stereo not given in full), the activity change, negative = inhibition was 10.8% [at 11.2 µM].

Take `CC(=O)O[C@@H]1[C@H](OC(C)=O)C[C@@]2(C)C(CC[C@@H](C)[C@]23Cc2c(O)cc4c(c2O3)CN([C@@H](CCC(=O)O)C(=O)O)C4=O)C1(C)C` (stereo not given in full): the Potency result is “inactive”.

Consider `CCCC(=O)C1(c2ccccc2)CCN(C(=O)[C@@H](Cc2ccc(OC)cc2)NC(=O)[C@@H](N)Cc2cncn2C)CC1`, for which the Potency entry was “inactive”.

As to `C=CC(C)(O)CC/C=C(\C)C(=O)O[C@@H]1[C@@H](O)[C@H](OC(C)(C=C)CC/C=C(\C)C(=O)O[C@@H]2O[C@H](CO)[C@@H](O)[C@H](O)[C@H]2O)O[C@H](CO)[C@H]1OC(=O)/C(C)=C/CCC(C)(O)C=C` (stereo not given in full), the Potency entry was “inactive”.

Regarding `CC(=O)OCC1=C[C@@H]2OC(=O)C3=CO[C@@H](O[C@@H]4O[C@H](CO)[C@@H](O)[C@H](O)[C@H]4O)[C@H]1[C@@H]32`, the Potency entry is “inactive”.

Take `CC(C)=CCC[C@@](C)(O)[C@H]1CC[C@]2(C)[C@@H]1[C@H](O)CC1[C@@]3(C)CC[C@H](O[C@@H]4O[C@H](CO)[C@@H](O)[C@H](O)[C@H]4O[C@@H]4O[C@H](CO)[C@@H](O)[C@H](O)[C@H]4O)C(C)(C)[C@@H]3CC[C@]12C` (stereo not given in full): the Potency result was “inactive”.

For the compound `CC1CCCC(SCC(O)C(=O)O)CC(=O)c2c(O)cc(O)cc2CC(=O)O1` (stereo not given), the Potency result was “inactive”.

`CC1(C)CCCC2(C)c3c4c(c(=O)oc(=O)c3=CCC12)=CCC1C(C)(C)CCCC41C` (stereo not given): the Potency entry was “inactive”.

Turning to `Nc1ccc(-n2nc(C(F)(F)F)cc2C(F)(F)F)cc1`, the Potency entry is “inactive”.

`C/C(=C\CO)CC/C=C(\C)C(=O)O[C@@H]1O[C@H](CO)[C@@H](O)[C@H](O)[C@H]1O`: the Potency result was “inactive”.

On to `CC(=O)O[C@@H]1C[C@@H](OC(C)=O)C(C)(C)/C=C/[C@H](C)[C@H](OC(C)=O)[C@@]2(O)C[C@H](C)[C@H](OC(=O)c3ccccc3)[C@@H]2/C=C/1C`, for which the Potency result was “inactive”.

In the case of `CCC(=O)OCC(=O)[C@@]1(OC(=O)CC)[C@@H](C)C[C@H]2[C@@H]3CCC4=CC(=O)C=C[C@]4(C)[C@@]3(F)[C@@H](O)C[C@@]21C`, the Potency entry was “inactive”.
